The values that follow come from PubChem BioAssay (NCI).

Among the test systems are SK-MEL-2 melanoma; EKVX NSCLC; SN12C renal; TK-10 renal; ACHN renal; CAKI-1 renal; A498 renal; CCRF-CEM leukemia; MOLT-4 leukemia.
Experiment in all cases: NCI-60 one-dose screen, 48 h (100 = growth as untreated, 0 = no growth, -100 = all killed)
Conditions in all cases: 10 µM unless noted

This is part of a sample that, as a whole, favours compounds with a hit. Of some 83,000 tested, about 20% had one in any assay.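 Growth was measured after 48 h exposure to one concentration of compound in 96-well plates. Values under 10 count as active.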 Values without a mark were called inactive. The source made the active and inactive calls.

Take `COc1cc2c(cc1OCCCN1CCN(CCCOc3cc4c(cc3OC)C(=O)N3C[C@H](F)C[C@H]3C=N4)CC1)N=C[C@@H]1C[C@@H](F)CN1C2=O`: the growth in the experiment with SK-MEL-2 melanoma is -20.5% (active); in the experiment with EKVX NSCLC it was -34.3% (active); in the experiment on SN12C renal, 25.7%; with TK-10 renal, -52.5% (active); in the experiment with ACHN renal, 7.96% (active); in the experiment on CAKI-1 renal it was 16.9%. In addition, the growth with A498 renal was -55% (active); in the experiment on CCRF-CEM leukemia, -28.1% (active); with MOLT-4 leukemia it was -16.7% (active).
For the molecule `c1nc(N2CCOCC2)c2[nH]ccc2n1`, the growth is 96% with SK-MEL-2 melanoma; 103% with EKVX NSCLC; 104% with SN12C renal; 95.3% in the experiment with TK-10 renal; 109% in the experiment with ACHN renal; 103% in the experiment with CAKI-1 renal. Further, the growth in the experiment on A498 renal is 96.3%; in the experiment on CCRF-CEM leukemia, 107%; in the experiment on MOLT-4 leukemia, 94%.
For the molecule `COc1cc(C)cc2oc3oc(=O)c(-c4nc5ccccc5s4)cc3c(=O)c12`, the growth in the experiment on SK-MEL-2 melanoma was 113%; in the experiment on EKVX NSCLC, 105%; with SN12C renal, 98.4%; in the experiment with TK-10 renal it was 101%; in the experiment on ACHN renal, 100%; with A498 renal, 85.1%. In addition, the growth was 107% in the experiment with CCRF-CEM leukemia and 106% with MOLT-4 leukemia.
Consider `Cc1nc(Cl)c2c(n1)N(C)c1ccc(Cl)cc1C(C)C2` (stereo not given), for which the growth in the experiment with SK-MEL-2 melanoma is 96.1%; in the experiment on EKVX NSCLC, 75%; in the experiment with SN12C renal, 86.6%; with TK-10 renal it was 92.9%; in the experiment with ACHN renal it was 91.7%; in the experiment with CAKI-1 renal, 78.8%. The growth with A498 renal was 81.5%; in the experiment with CCRF-CEM leukemia, 90.3%; in the experiment on MOLT-4 leukemia it was 80.6%.
On to `CCN(CC)c1ccc2cc(C(Nc3ccc(C)cc3)c3nnnn3C(C)(C)C)c(=O)oc2c1` (stereo not given), for which the growth with SK-MEL-2 melanoma is 94.3%; in the experiment with EKVX NSCLC, 86.9%; in the experiment on SN12C renal, 91.8%; with TK-10 renal it was 90.7%; in the experiment with ACHN renal, 98.2%; with CAKI-1 renal, 79.2%. The figures for the growth in the experiment with A498 renal, in the experiment on CCRF-CEM leukemia and in the experiment with MOLT-4 leukemia were 94.7%, 98.6% and 65.5%, respectively.
With `O=C(Nc1cccc(C2=NCCN2)c1)c1cccc(C(=O)Nc2cccc(C3=NCCN3)c2)c1`, the growth was 103% in the experiment on SK-MEL-2 melanoma; 88.6% in the experiment on EKVX NSCLC; 95.7% in the experiment on SN12C renal; 89.3% in the experiment on TK-10 renal; 101% with ACHN renal; 92.6% in the experiment with CAKI-1 renal. For the same molecule, the growth with A498 renal is 111%; in the experiment with CCRF-CEM leukemia, 104%; in the experiment on MOLT-4 leukemia it was 100%.
`COc1cc(-c2nc(SCCC(C)C)nc(Nc3ccc(S(N)(=O)=O)cc3)c2C#N)cc(OC)c1OC`: the growth is 51.4% with SK-MEL-2 melanoma; 45.1% with EKVX NSCLC; 26.4% in the experiment with SN12C renal; 50% in the experiment with TK-10 renal; 17.1% in the experiment on CAKI-1 renal; 43.5% with A498 renal. The results for the growth with CCRF-CEM leukemia and with MOLT-4 leukemia were 14.1% and 1.98% (active), respectively.
Consider `CC1(C)CC[C@]2(C(N)=O)CC[C@]3(C)C(=CC[C@@H]4[C@@]5(C)C/C(=C/c6cccnc6)C(=O)C(C)(C)[C@@H]5CC[C@]43C)[C@@H]2C1`, for which the growth in the experiment on SK-MEL-2 melanoma was -57.5% [100 µM] (active); in the experiment on EKVX NSCLC, 1.54% [100 µM] (active); in the experiment with SN12C renal, -58.8% [100 µM] (active); with TK-10 renal, -14.8% [100 µM] (active); in the experiment with ACHN renal, -61.1% [100 µM] (active); in the experiment on A498 renal, -83.4% [100 µM] (active). In addition, the growth in the experiment on CCRF-CEM leukemia was 2.68% [100 µM] (active); in the experiment on MOLT-4 leukemia, -9.98% [100 µM] (active).
Take `CN(C)c1cc(NN=C(c2ccc(O)cc2)c2ccc(O)cc2)c([N+](=O)[O-])cc1[N+](=O)[O-]`: the growth in the experiment with SK-MEL-2 melanoma is -12.1% (active); in the experiment on EKVX NSCLC, 94.2%; in the experiment with SN12C renal, 93.8%; in the experiment on TK-10 renal it was 136%; in the experiment with ACHN renal, 50.1%; with CAKI-1 renal, 74.8%. For the same molecule, the growth was 135% with A498 renal, 107% in the experiment on CCRF-CEM leukemia and 97.6% with MOLT-4 leukemia.
On to `COc1ccc2c(c1)c(-c1noc(-c3cn(C)c4ncc(F)cc34)n1)cn2C`, for which the growth in the experiment on SK-MEL-2 melanoma is 94%; with EKVX NSCLC it was 65%; in the experiment on SN12C renal, 52.7%; in the experiment with TK-10 renal it was 86.2%; with ACHN renal, 84.4%; in the experiment with CAKI-1 renal, 76.6%. Further, the growth in the experiment on A498 renal was 65.7%; in the experiment on CCRF-CEM leukemia it was 99%; in the experiment with MOLT-4 leukemia, 87.6%.
In the case of `OC(c1ccc(Cl)cc1)(c1ccc(Cl)cc1)C(O)(c1ccc(Cl)cc1)c1ccc(Cl)cc1`, the growth was 68.4% with SK-MEL-2 melanoma; 49% in the experiment on EKVX NSCLC; 29.8% with SN12C renal; 29.1% with TK-10 renal; 61.8% in the experiment on ACHN renal; 46.8% with CAKI-1 renal. Further, the growth was 64.4% with A498 renal, 32.8% in the experiment on CCRF-CEM leukemia and 22.7% in the experiment on MOLT-4 leukemia.
For `CCC(Br)(CC)C(=O)c1ccc(OCC(=O)O)c(Cl)c1Cl`, the growth in the experiment with SK-MEL-2 melanoma is 94.6%; with EKVX NSCLC, 95.3%; in the experiment with SN12C renal, 89.1%; in the experiment with TK-10 renal, 125%; with ACHN renal it was 108%; with CAKI-1 renal, 83.8%. For the same molecule, the results for the growth in the experiment with A498 renal, in the experiment with CCRF-CEM leukemia and in the experiment on MOLT-4 leukemia were 97.1%, 116% and 109%, respectively.
